# Measured values taken from PubChem BioAssay (NCI).
# Compounds without any hit were thinned out: in the full panel of roughly 79,000, 15% have a hit. Unmarked numbers belong to inactive results. Active and inactive are the calls of the source. No stated cut-off is given here; in the data, active means growth inhibition above about 70%; inactive means the rest. Where a SMILES comes first, the peptide text is derived from it. [ ]: non-standard residue; d: D form. Ac5c = NC1(C(=O)O)CCCC1
# Key:
# [1] = NCI Yeast Anticancer Drug Screen. Data for the rad50 strain (AID 155);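 further: 0% = growth of vehicle-only cultures of the same strain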; settings: S. cerevisiae rad50 strain growth inhibition; at 50.0 µM; active compounds read high
# Method in brief: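 Growth of the mutant yeast was measured after compound exposure and referenced to vehicle-treated cultures.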
# [2] = NCI Yeast Anticancer Drug Screen. Data for the mec2-1 strain (AID 157); settings: S. cerevisiae mec2-1 strain, at 50.0 µM, active compounds read high
# Method in brief: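 Each compound was tested on mec2-1 yeast, a strain altered in DNA damage repair or cell cycle control. Growth inhibition is reported relative to vehicle.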
# [3] = NCI Yeast Anticancer Drug Screen. Data for the sgs1 mgt1 strain (AID 161);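 further: 0% = growth of cultures given vehicle only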; settings: S. cerevisiae sgs1 mgt1 strain, at 50.0 µM, active compounds read high
# Method in brief: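 Mutant yeast exposed to compound; growth scored against vehicle-only wells.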
# [4] = NCI Yeast Anticancer Drug Screen. Data for the cln2 rad14 strain (AID 165);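 further: 0% = growth equal to vehicle treated cultures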; settings: S. cerevisiae cln2 rad14 strain, at 50.0 µM, active compounds read high
# Method in brief: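 Test compounds were added to cln2 rad14 yeast cultures; inhibition of growth was then determined by comparison with vehicle treatment.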
# [5] = NCI Yeast Anticancer Drug Screen. Data for the bub3 strain (AID 167); settings: S. cerevisiae bub3 mutant strain, at 50.0 µM, active compounds read high
# Method in brief: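 Whole-cell yeast assay. The mutant strain was incubated with compounds, and growth inhibition was determined by comparison with vehicle-treated cells.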
# [6] = NCI Yeast Anticancer Drug Screen. Data for the mlh1 rad18 strain (AID 175); settings: S. cerevisiae mlh1 rad18 strain growth inhibition; at 50.0 µM; active compounds read high
# Method in brief: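 Inhibition values reflect reduced growth of mutant yeast versus vehicle-treated controls following compound exposure; the mutations affect DNA damage repair.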
SMILES,growth inhibition [1] [%],growth inhibition [2] [%],growth inhibition [3],growth inhibition [4] [%],growth inhibition [5] [%],growth inhibition [6] [%]
COc1cc(-c2cc(CCC(=O)Nc3ccccc3[N+](=O)[O-])n(-c3ccc([N+](=O)[O-])cc3[N+](=O)[O-])n2)ccc1O,-5.2,-5.5,-42.7%,31.8,-4.65,-27.7
NC1=C(Br)C(=O)c2[nH]c(=O)[nH]c(=O)c2C1=O,18.8,7.6,24.4%,-4,7.15,20.6
CCOC(OCC)n1ncnc1NC(=S)NCc1ccccc1,-15.4,-23.6,3.75%,-2.7,-5.85,-11.2
C=CCCCCCCCC(O)C1C[C@H](O)C(CCCCC)O1 (stereo partly specified),-0.8,-16.9,9.25%,1.15,-17.2,-5
NC(CCC1CCCCC1)C(=O)O (stereo unspecified),-7.75,6.8,0.5%,-3.65,22.6,3.7
CCCCCCCCCSCCOC(=S)N(C)C,13.7,14.7,79.2% (active),2.7,21.8,34.6
COC(=O)[C@@H]1[C@H]2C[C@@H]3c4[nH]c5ccccc5c4CCN3C[C@@H]2CC[C@@H]1O,1.5,-9.55,13.9%,2.15,5.45,1.25
O=CC(=O)c1ccc(Cl)cc1,1.9,5.5,8.4%,31.1,-9.5,14.8
CC(=O)Nc1ccc(N=Nc2c(C)nn(C(=N)N)c2C)cc1,-5.45,-8.55,0.45%,0.6,-4.2,9
Cc1[nH]c2ccc([N+](=O)[O-])cc2c1C,19.1,-5.15,32.1%,26.4,25.4,38.4
COC1C=CC2OC(c3ccccc3)OCC2O1 (stereo unspecified),-16.2,9.1,-9.6%,-35,10,-1.65
Clc1ccc(/C=C/c2nc3ccccc3s2)cc1Cl,-13.8,-23.6,3.1%,9.95,27.2,-16.2
c1ccc(Oc2ccc(-c3ccccc3)cc2)cc1,-28.9,-52.9,1.8%,-7.85,-8.55,-31.3
COC(=O)c1ccccc1NC(=O)N(c1ccccc1)c1ccccc1,1.35,-3.45,14.4%,-12.2,17.8,-1.55
CC1(O)C=CC(=O)C=C1,0.05,6.75,-15.2%,1.95,-24.1,-7.6
CCCCN(CCO)CCO,-4.95,-8.45,9.3%,14.8,9.4,2.75
C=CCC1(C(=O)NC)c2ccccc2-c2ccccc21,-8.85,-6.4,1%,-18.8,43.1,-38.1
CC(C)C1N=C(N)N=C(N)N1c1ccc(Cl)c(Cl)c1 (stereo unspecified),17.4,10.1,8%,-16.9,5.25,6.6
C=CCN1C(C)(C)NC(=S)C1(C)C,-20.8,-4.9,-1.7%,-5,-6,-2.35
O=C(O)c1cccc(C2=CCCC2)c1,15.2,6.1,14.1%,10.3,-26.5,15.7
NC1(C(=O)NC2(C(=O)O)CCCC2)CCCC1 (H-[Ac5c]-[Ac5c]-OH),8.75,2.85,0.8%,-6.65,-42.9,40.4

SMILES,growth inhibition [1] [%],growth inhibition [2] [%],growth inhibition [3],growth inhibition [4] [%],growth inhibition [5] [%],growth inhibition [6] [%]
CCC1(c2ccccc2)NC(=O)N(N)C1=O (stereo unspecified),0.4,28.5,-8.8%,9.05,-0.75,1.85
Cc1nc(N)nc(C)c1N=Nc1ccc(Br)cc1Br,41.2,4.5,20.5%,5.05,0.6,15
O=C(CN1CCCc2ccccc21)c1ccc(Cl)cc1,-13.2,-2.05,2.55%,9.2,14.1,4.35
CNC(=O)CC(=O)NC,-20.4,-9.55,-16.9%,6.15,8.2,-10.1
COc1cc2cc(c1Cl)NC(=O)/C=C/[C@]1(C)O[C@H]1[C@H](C)[C@@H]1C[C@@](O)(NC(=O)O1)[C@H](OC)C=C/C=C(\C)C2,20.2,4.55,12.1%,22.1,20.5,21.4
C(=C1/NC(c2ccccc2)=Nc2ccccc21)/c1ccccc1,24.3,-0.5,10.9%,37.6,4.85,29.8
CCCCN=C(N)N=C(N)N,6.7,2.75,0.75%,-7.45,-5.15,4.05
CCCC1SC(=S)N(c2ccc(Cl)cc2)C1=O (stereo unspecified),17.9,22.1,26.5%,9.2,-1.55,9.9
CC(=O)NCCCCCC(=O)O,38.9,2.45,11.9%,10.7,-2.65,20.7
CCCCCCCCNC(=O)CBr,5.3,9.85,22.8%,-25.4,13.3,6.15
COc1ccc(N=C(C)C2C(=O)c3ccccc3C2=O)cc1,44,-21.9,-10.2%,13.7,16.6,-30.7
CN(C)CCC1(C2=CCCC2)CC/C(=C\c2ccc3c(c2)OCO3)C1=O (stereo unspecified),4.85,-13.7,-22.2%,16.4,-2.55,17.5
CC1=NNC(=O)CC1C(O)c1ccccc1 (stereo unspecified),-31.1,3.65,-12.1%,3,-8.45,-11.4
Cc1nn(C(=O)c2ccc(Cl)cc2)c2c1C(c1ccc(Cl)cc1)SC(N)=N2 (stereo unspecified),9.95,-21.2,31.4%,-24.9,-19.4,12.9
Nc1ccc(C(=O)Nc2ccc(NC(=O)c3ccco3)c(O)c2)cc1,2.5,-11.3,31.6%,13.4,20.7,10.1
CC1COC(C(C)C)(C(C)C)O1 (stereo unspecified),-8.6,-30.1,-4.2%,-10,-2.7,22.4
CC(=O)NCc1cc(C)c(CBr)cc1CBr,-1.95,-10.8,-3.6%,7.2,7.1,10.1
COc1c2c(cc3occ(-c4ccc(CC=C(C)C)cc4)c(=O)c13)OC(C)(C)C=C2,-3.8,-11.6,-3%,-24.8,-12.4,-35.5
Cn1nc(-c2cccc(-c3nn(C)c(=NCCO)s3)n2)sc1=NCCO,-29.8,-25.4,-51%,-6.7,-28.1,-40.6
Cc1cc2nc(Oc3ccccc3)nc(=O)n2o1,2.3,0.4,6.7%,-2.05,11.8,-9.2
